Test results: PubChem BioAssay
For some assays here: Results with a measured potency or affinity are listed apart. Active and inactive are the calls of the source. Unless noted, no cut-off is given here; in the data, nearly all actives have IC50 up to about 0.98 µM.

system: not listed separately; assay: inhibition of 3D7 malaria parasite growth – strain 3D7 (AID 2306; call rule not given here;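 note: 0% = DMSO wells and 100% = chloroquine plus artemisinin control wells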); settings: P. falciparum 3D7 erythrocytic growth, LDH absorbance, 72 h; at 2 µM; hits give high values

| Compound | growth inhibition |
| --- | --- |
| N#Cc1cccc(C(=O)NC2CCN(CCCCCNC(=O)/C=C/c3ccc(Cl)c(Cl)c3)CC2)c1 | 103% (active) |
| Cc1[nH]c(C)c(-c2ccc(C(=O)c3ccc(Cl)cc3)cc2)c(=O)c1Cl | 98% (active) |
| Fc1ccc(-c2nc(NCc3cccc(C(F)(F)F)c3)nn2-c2cccc(C(F)(F)F)c2)cc1C(F)(F)F | 90% (active) |

target: Calcium-dependent protein kinase 1 (Plasmodium falciparum (isolate 3D7)) (UniProt P62344); assay: PfCDPK1 kinase inhibitors, biochemical, TCAMS library (AID 1159585); settings: recombinant PfCDPK1, Kinase-Glo ATP depletion luminescence;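 note: inhibitors leave more ATP so luminescence rises with inhibition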
Sequence (P62344 whole entry, looked up): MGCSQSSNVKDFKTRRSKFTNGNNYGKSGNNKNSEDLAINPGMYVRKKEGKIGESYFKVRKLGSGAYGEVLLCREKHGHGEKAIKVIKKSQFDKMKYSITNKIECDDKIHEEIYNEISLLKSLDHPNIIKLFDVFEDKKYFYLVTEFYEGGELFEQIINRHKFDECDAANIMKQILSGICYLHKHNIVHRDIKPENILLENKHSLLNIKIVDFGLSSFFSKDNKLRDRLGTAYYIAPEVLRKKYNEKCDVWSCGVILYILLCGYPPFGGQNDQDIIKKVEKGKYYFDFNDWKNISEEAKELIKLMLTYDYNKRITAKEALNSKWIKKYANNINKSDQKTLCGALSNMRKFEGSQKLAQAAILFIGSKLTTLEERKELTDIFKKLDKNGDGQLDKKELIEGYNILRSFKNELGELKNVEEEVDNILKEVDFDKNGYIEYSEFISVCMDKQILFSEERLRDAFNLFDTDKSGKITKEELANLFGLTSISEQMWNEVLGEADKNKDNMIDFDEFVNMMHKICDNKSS

| Compound | outcome |
| --- | --- |
| Cn1c2c(c3ccccc31)CN(CCC1(c3ccc(Cl)c(Cl)c3)CN(C(=O)Cc3ccccc3)CCO1)CC2 (stereo not drawn) | inactive |
| O=C(NCc1ccc(F)cc1)Nc1ccc(-c2cccc(-c3nc4ccc(F)cc4[nH]3)c2)cc1 | inactive |
| COc1ccc(/C=C/C(=O)N2CCc3cc4nccc(N5CCN6CCC[C@H]6C5)c4cc32)cc1 | inactive |
| CS(=O)(=O)Nc1cccc(-c2cnc3[nH]cc(-c4cc(N)cc(C(=O)O)c4)c3c2)c1 | inactive |
| CCN(CC)CCN(Cc1ccc(-c2ccc(C(F)(F)F)cc2)cc1)C(=O)Cn1c(CCc2ccc(F)c(F)c2F)nc(=O)c2cccnc21 | inactive |
| Cc1cc(N2CCOCC2)nc2ccc(NC(=O)c3ccc(Cl)c([N+](=O)[O-])c3)cc12 | inactive |
| CCOc1cccc(C(=O)Nc2ccc(-c3nc4ccccc4[nH]3)cc2)c1 | inactive |
| O=C(NCCCCN1CCC(c2ccc([N+](=O)[O-])cc2)CC1)c1ccc(NC(=O)c2ccc(Cl)cc2)cc1 | inactive |
| O=C(Nc1cccc(-c2ccc(CN3CCNCC3)cc2)c1)c1cccc(Cl)c1 | inactive |
| Cc1cc(N(C)C)nc(Nc2ccc(NC(=O)C(C)Oc3ccccc3)cc2)n1 (stereo not drawn) | inactive |
| CCN(CC)CCN(Cc1ccc(-c2ccc(C(F)(F)F)cc2)cc1)C(=O)Cn1c(CCc2ccc(F)cc2)nc(=O)c2sccc21 | inactive |
| Cc1ncc([N+](=O)[O-])n1CCOC(=O)NC(NCC1COc2ccccc2O1)C(Cl)(Cl)Cl (stereo not drawn) | inactive |
| COC(=O)c1ccc(CN2CCC(N(Cc3cccc(Oc4ccccc4)c3)S(=O)(=O)c3ccc(NC(C)=O)cc3)CC2)cc1 | inactive |
| COc1ccc(CN2CCC(N3CC(c4ccccc4)(c4ccccc4)OCC3=O)C2)c(O)c1 (stereo not drawn) | inactive |
| CC(C)Oc1ccc(C=CC(=O)Nc2noc3ccccc23)cc1 | inactive |
| N#Cc1ccc(Cn2ccc3c4c(N)nc(N)nc4ccc32)cc1 | inactive |
| CC(=O)c1cccc(Nc2nc3c(C#N)c(OCc4cc(Cl)cc(Cl)c4)ccc3[nH]2)c1 | inactive |
| CCN(CC)CCCN(Cc1ccc(-c2ccc(C(F)(F)F)cc2)cc1)C(=O)Cn1c(SCc2cccc(F)c2F)cc(=O)c2ccccc21 | inactive |

| Compound | outcome |
| --- | --- |
| Cc1[nH]c(C)c(-c2ccc(OCCOc3ccc(C(F)(F)F)cn3)cc2)c(=O)c1Br | inactive |
| CC(C)CCOc1ccc(NC(=O)c2cccs2)cc1 | inactive |
| CCN1CCN(c2ccc(Nc3ccnc4ccc(Br)cc34)cc2)CC1 | inactive |
| CC1(C)N=C(NC(=O)Nc2ccc([N+](=O)[O-])cc2)N=C(N)N1OCc1cccc2ccccc12 | inactive |
| CC(O)C1CCCCN1C(=O)c1cccc(-c2cccc(-c3nc4ccc(F)cc4[nH]3)c2)c1 (stereo not drawn) | inactive |
| COc1cccc(-c2cccc(-c3ccc(NC(=O)c4ccc([N+](=O)[O-])o4)cc3)n2)c1 | inactive |
| N#Cc1ccc2c(c1)CN(C1CCC(NC(=O)c3cc(-c4ccc(Cl)cc4)cs3)CC1)CCC2 (stereo not drawn) | inactive |
| CCOc1ccc2nc3cc(NC(=O)c4ccco4)ccc3c(N)c2c1 | inactive |
| COc1ccc2ncc(F)c([C@@H](O)CN3CCC(NCc4cc5c(cn4)OCS5)CC3)c2c1 | inactive |
| FC(F)(F)c1ccc2nccc(NCc3ccccc3)c2c1 | inactive |
| COc1ccc(CN2CCCN(Cc3cccc(C(=O)Nc4ccc(C(C)(C)C)cc4)c3)CC2)cc1 | inactive |
| CCc1ccc(C(=O)NC(=O)c2ccccc2O)cc1 | inactive |
| COc1ccc(N2CCN(CCCNC(=O)c3ccc(NC(=O)c4cc(Cl)cc(Cl)c4)cc3)CC2)c(OC)c1 | inactive |
| CCCC(=O)Nc1ccc(OCCCN(Cc2ccccc2F)c2ccc(C#N)c(C(F)(F)F)c2)cc1 | inactive |
| CN(C)c1ccc(C2c3nc[nH]c3CCN2C(=O)Nc2cccc([N+](=O)[O-])c2)cc1 (stereo not drawn) | inactive |
| COc1cccc(NC(=O)Nc2ccc(Nc3nc(C)cc(N(C)C)n3)cc2)c1 | inactive |
| CCn1ncc2c(N3CCCC3=O)cc(C(=O)N[C@@H](Cc3ccccc3)[C@H](O)CNC(C)(C)c3cccc(C(F)(F)F)c3)cc21 | inactive |
